In PubChem BioAssay (Tox21):
Inconclusive results are not listed. Activity calls are given as the source filed them. Unless noted, the call rests on the fitted dose curve; in most records, active means well fitted curve in the direction sought with a large enough effect in the repeat runs; inconclusive means weak or mixed curves; inactive means no such curve, though single readings can be large; an effect the other way counts as inactive or inconclusive.

How the values were obtained:
[1] = qHTS assay for small molecules that induce genotoxicity in human embryonic kidney cells expressing luciferase-tagged ATAD5 (AID 651632); further: nearly all actives have a fitted effect of over 15% in size
Method in brief: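 HEK293T cells carrying a luciferase reporter tagged to ATAD5 were exposed to compound or DMSO vehicle for 16 hr at 37C, 5% CO2. Amplite was added, and after 30 min at room temperature luciferase activity was read as a marker of ATAD5 induction.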

[2] = qHTS assay for small molecule agonists of the p53 signaling pathway - cell viability (AID 651633; calls by dose curve;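 further: p53RE-bla HCT reporter cells with a stable beta-lactamase p53 reporter; series mostly up to about 83 µM; nearly all actives have a fitted effect of over 30% in size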)
Method in brief: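 p53RE-bla cells, seeded at 4,000 per well and rested 5 h at 37 C/5% CO2, received compounds in DMSO for 16 h at 37 C. CellTiter-Glo was then added, and luminescence was read after 30 min at room temperature to gauge cytotoxicity.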

[3] = qHTS assay for small molecules that induce genotoxicity in human embryonic kidney cells expressing luciferase-tagged ATAD5 - cell viability (AID 651634; calls by dose curve; further: nearly all actives have a fitted effect of over 25% in size)
Method in brief: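 HEK293T cells expressing luciferase-tagged ATAD5 were exposed to compound or DMSO for 15.5 hr at 37C, 5% CO2. Viability was then read as live-cell protease activity by CellTiter-Fluor fluorescence after 30 min at 37C.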

[4] = qHTS assay for small molecule disruptors of the mitochondrial membrane potential - cell viability (AID 720634; calls by dose curve;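 further: human HepG2 liver cancer cells; series mostly up to about 83 µM; nearly all actives have a fitted effect of over 20% in size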)
Method in brief: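 HepG2 cells seeded overnight at 37 C, then exposed to compound or DMSO for 1 hr at 37 C, 5% CO2. m-MPI dye added, then CellTiter-Glo for 30 min at room temperature; viability read as ATP luminescence.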

[5] = qHTS assay for small molecule disruptors of the mitochondrial membrane potential (AID 720635)
Method in brief: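 HepG2 cells (2,000/well) attached overnight at 37C, then took compound for 1 hr at 37C, 5% CO2. Mito-MPS dye was added for 30 min; fluorescence was read at 490/535 nm (monomers) and 540/590 nm (aggregates).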

[6] = qHTS assay to test for compound auto fluorescence at 590 nm (red) in HepG2 cells (AID 720674)
Method in brief: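 Compound auto-fluorescence is scored relative to Rose Bengal sodium, measured at 540/590 nm in live HepG2 cultures after 1 hr compound contact (37 C, 5% CO2).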

[7] = qHTS assay to test for compound auto fluorescence at 535 nm (green) in HepG2 cells (AID 720675)
[8] = qHTS assay to test for compound auto fluorescence at 460 nm (blue) in HEK293 cells (AID 720678)
Method in brief: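 Cells were seeded and left to adhere for 4-5 hr at 37C. Compounds were then pin-transferred. After an overnight incubation at 37C under 5% CO2, intrinsic fluorescence at 405/460 nm was measured and referenced to triamterene.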

[9] = qHTS assay to test for compound auto fluorescence at 590 nm (red) in HEK293 cells (AID 720679)
Method in brief: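 Each well held 2,000 HEK293 cells in medium containing 10% dialyzed FBS. Following 4-5 hr attachment at 37C, 23 nL test compound or DMSO was added; plates sat overnight, and red fluorescence (540/590nm) was recorded.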

[10] = qHTS assay to test for compound auto fluorescence at 535 nm (green) in HEK293 cells (AID 720680)
[11] = qHTS assay to test for compound auto fluorescence at 460 nm (blue) in HEK293 cell free culture (AID 720681)
Method in brief: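 Test compounds were pinned into cell-free culture medium (DMEM with 10% FBS) and fluorescence was read directly at Ex/Em 405/460 nm. Signals were expressed as fluorescence equivalents of triamterene, with DMSO vehicle as control.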

[12] = qHTS assay to test for compound auto fluorescence at 590 nm (red) in HEK293 cell free culture (AID 720683)
Method in brief: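 Tox21 10K library compounds were pinned into cell-free DMEM with 10% FBS and fluorescence was read at excitation 540 nm. Activity is expressed as Rose Bengal sodium equivalency.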

[13] = qHTS assay to test for compound auto fluorescence at 590 nm (red) in HepG2 cell free culture (AID 720684)
Method in brief: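 Measured in medium alone (MEM containing 10% FBS) following pintool addition of compound; emission at 590 nm with 540 nm excitation, referenced to Rose Bengal sodium.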

[14] = qHTS assay to test for compound auto fluorescence at 460 nm (blue) in HepG2 cell free culture (AID 720685)
Method in brief: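 Compound (23 nL) or DMSO pinned into cell-free MEM with 10% FBS; blue fluorescence read at 405/460 nm excitation/emission, expressed as auto-fluorescence equivalency to triamterene.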

[15] = qHTS assay to test for compound auto fluorescence at 460 nm (blue) in HepG2 cells (AID 720687)
Method in brief: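 Cells (2,000/well in MEM with 10% FBS) attached overnight at 37 C, then were exposed to compound or DMSO for 1 hr at 37 C, 5% CO2. Fluorescence read at Ex/Em 405/460 nm, expressed as triamterene-equivalent signal.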

[16] = molecular target: Glucocorticoid receptor (Homo sapiens) (UniProt P04150); assay: qHTS assay to identify small molecule agonists of the glucocorticoid receptor (GR) signaling pathway (AID 720691; active means well fitted activation curve with a large enough effect in the signal ratio in the repeat runs, not every such curve was filed as active; the % refers to the signal ratio)
Method in brief: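 GR-bla HeLa cells (beta-lactamase reporter under glucocorticoid response element) were plated 4 h at 37 C/5% CO2, given compounds in DMSO, and incubated 18 h at 37 C. LiveBLAzer B/G FRET substrate was added for 2 h at room temperature, then fluorescence intensity read.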

[17] = qHTS assay to test for compound auto fluorescence at 535 nm (green) in HEK293 cell free culture (AID 720682)
Method in brief: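 No cells present: wells hold DMEM supplemented with 10% FBS, into which compound or vehicle is pinned. Green emission is then recorded (485 nm excitation, 535 nm emission) and scaled to fluorescein.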

[18] = qHTS assay to test for compound auto fluorescence at 535 nm (green) in HepG2 cell free culture (AID 720686)
[19] = molecular target: Glucocorticoid receptor (Homo sapiens) (UniProt P04150); assay: qHTS assay to identify small molecule antagonists of the glucocorticoid receptor (GR) signaling pathway (AID 720692; active means well fitted inhibition curve with a large enough effect in the signal ratio in the repeat runs, not every such curve was filed as active; the % refers to the signal ratio)
Method in brief: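 GR-bla HeLa cells (beta-lactamase reporter under glucocorticoid response element) were pre-plated 4 h at 37 C, treated with compounds plus 5 nM dexamethasone (final) for 18 h, then read by LiveBLAzer B/G FRET fluorescence after 2 h.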

[20] = qHTS assay for small molecule agonists of the p53 signaling pathway (AID 651631; calls by dose curve; further: nearly all actives have a fitted effect of over 15% in size)
Method in brief: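 Agonist mode screen using a stably integrated beta-lactamase gene under p53 response elements in HCT-116 cells. Compound exposure lasts 16 h at 37 °C; fluorescence intensity is measured following 2 h FRET substrate loading.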

Measured: Potency

Glucocorticoid receptor (Homo sapiens), sequence (P04150 whole entry, looked up): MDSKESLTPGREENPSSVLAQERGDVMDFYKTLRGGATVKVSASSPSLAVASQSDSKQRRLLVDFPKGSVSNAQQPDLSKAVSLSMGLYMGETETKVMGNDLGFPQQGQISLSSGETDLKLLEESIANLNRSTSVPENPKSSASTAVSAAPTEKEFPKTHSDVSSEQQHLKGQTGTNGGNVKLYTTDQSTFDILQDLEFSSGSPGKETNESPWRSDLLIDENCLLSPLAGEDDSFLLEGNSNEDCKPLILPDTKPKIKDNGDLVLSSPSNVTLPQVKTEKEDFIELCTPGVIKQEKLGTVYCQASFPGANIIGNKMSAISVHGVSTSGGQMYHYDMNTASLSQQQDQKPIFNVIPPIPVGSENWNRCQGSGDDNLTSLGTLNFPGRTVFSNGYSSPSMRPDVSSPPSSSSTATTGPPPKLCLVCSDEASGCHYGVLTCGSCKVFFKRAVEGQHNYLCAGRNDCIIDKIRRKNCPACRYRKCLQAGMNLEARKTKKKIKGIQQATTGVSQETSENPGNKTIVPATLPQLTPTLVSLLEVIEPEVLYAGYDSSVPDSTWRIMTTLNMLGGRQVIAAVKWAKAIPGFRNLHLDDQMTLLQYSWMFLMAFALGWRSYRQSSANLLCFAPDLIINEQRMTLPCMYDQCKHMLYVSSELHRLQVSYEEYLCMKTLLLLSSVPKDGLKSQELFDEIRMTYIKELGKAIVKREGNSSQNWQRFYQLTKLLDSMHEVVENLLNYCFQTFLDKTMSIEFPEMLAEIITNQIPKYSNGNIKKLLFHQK

Nc1ncnc(Nc2ccccc2)n1
not listed: [17] | [18] | [19] | [20]
inactive: all other assays above

C=C(C)C(=O)OCc1ccccc1
not listed: [8] | [16] | [19] | [20]
inactive: all other assays above

CCC(C)(CCC(C)C)C(=O)O (stereo not given)
not listed: [5] | [11] | [16] | [17] | [19] | [20]
inactive: all other assays above

CC(CN)CC(C)(C)CCN (stereo not given)
not listed: [9] | [11] | [16] | [17] | [18] | [20]
inactive: all other assays above

O=Cc1ccc(Cl)c(Cl)c1
not listed: [5] | [13] | [16] | [20]
inactive: all other assays above

On1nnc2ccccc21
not listed: [1] | [3] | [5] | [8]
inactive: all other assays above

CC(=O)Nc1cccc(C)c1
not listed: [5] | [17] | [18] | [20]
inactive: all other assays above

C#CC(C)N(C)C(=O)Nc1ccc(Cl)cc1 (stereo not given)
not listed: [1] | [4] | [5] | [9] | [11] | [16] | [19]
inactive: all other assays above

CC(CC=O)CCCC(C)(C)O (stereo not given)
not listed: [5] | [16] | [20]
inactive: all other assays above

CCC(CC)CO
not listed: [16] | [19] | [20]
inactive: all other assays above

CC/C=C\CC1=C(C)CCC1=O
not listed: [5] | [16] | [17] | [19] | [20]
inactive: all other assays above

C[Si](C)(C)C
not listed: [17] | [20]
inactive: all other assays above

O=S(=O)(O)c1cc(O)c2ccc(Nc3ccccc3)cc2c1
not listed: [5] | [16] | [19] | [20]
inactive: all other assays above

CC(C)NCC(O)COc1cccc2[nH]ccc12 (stereo not given)
not listed: [1] | [3] | [13]
inactive: all other assays above

COC(=O)CCc1ccc(OCC(O)CNC(C)C)cc1 (stereo not given)
not listed: [17] | [20]
inactive: all other assays above

COC(=O)CCCCCCCC(=O)OC
not listed: [5] | [20]
inactive: all other assays above

CC(CO)c1ccccc1 (stereo not given)
not listed: [16] | [18] | [19] | [20]
inactive: all other assays above

O=C(O)CCSSCCC(=O)O
not listed: [5] | [20]
inactive: all other assays above

C[C@H](CCC(=O)O)[C@H]1CC[C@H]2[C@@H]3C(=O)C[C@@H]4CC(=O)CC[C@]4(C)[C@H]3CC(=O)[C@]12C
not listed: [5] | [20]
inactive: all other assays above

Cc1ccccc1N=O
not listed: [1] | [5] | [8] | [9] | [13] | [16] | [17]
inactive: all other assays above

CC(=O)N[C@@H](CCC(=O)O)C(=O)O
not listed: [5] | [11] | [13] | [17] | [18] | [20]
inactive: all other assays above

CCCCC(CC)COCCO (stereo not given)
not listed: [5] | [11] | [18] | [19] | [20]
inactive: all other assays above

CN(C)CCOCCO
not listed: [18] | [20]
inactive: all other assays above

COc1nccnc1NS(=O)(=O)c1ccc(N)cc1
not listed: [5] | [16] | [19] | [20]
inactive: all other assays above

O=C1c2ccccc2C(=O)c2cc(S(=O)(=O)O)ccc21
not listed: [1] | [5] | [18] | [20]
inactive: all other assays above

O=C(O)c1ccc(Cl)cc1Cl
not listed: [1] | [5] | [11] | [17] | [20]
inactive: all other assays above

CCN(CC)CC(=O)Nc1c(C)cccc1C
not listed: [1] | [5] | [20]
inactive: all other assays above

C[C@@H](Oc1ccc(CNC(=O)c2cccnc2Oc2ccc3c(c2)OCO3)c(F)c1)C(=O)O
not listed: [5] | [8] | [20]
inactive: all other assays above

CC(C)CCCCOC(=O)c1ccccc1C(=O)OCCCCC(C)C
not listed: [4] | [5] | [9] | [13] | [16] | [19] | [20]
inactive: all other assays above

O=C(OCC(COC(=O)c1cccnc1)(COC(=O)c1cccnc1)COC(=O)c1cccnc1)c1cccnc1
not listed: [2] | [8] | [20]
inactive: all other assays above
